Each structure is given as a SMILES string. Inconclusive results are not listed. Values without a mark were called inactive. Calls come from the whole dose curve; as a rule, active = well fitted cell-killing curve with a large enough effect in the repeat runs; inconclusive = weak or mixed curves, or effect the other way; inactive = flat fitted curve, though single readings scatter.
% is set by controls: 0 for no effect and ±100 for the full control effect.

The assay is described as follows: qHTS RealTime-Glo MT Cell Viability Assay in HepG2 cells - 40 hour (AID 1224870). Note: nearly all actives have a fitted effect of over 50% in size. Particulars: RealTime-Glo luminescence; series mostly up to 76.8 µM; activity change, negative = cytotoxic: at the top concentration. The source says:
National Center for Advancing Translational Sciences [NCATS]
NIH Chemical Genomics Center [NCGC]
U.S. Environmental Protection Agency [EPA]
National Institutes of Environmental Health Sciences [NIEHS]
National Toxicology Program [NTP]
U.S. Food and Drug Administration [FDA]
Measure of cell viability is critical in the cell-base assay. Analysis of cell viability is necessary for the characterization of cell responses to cytotoxic drugs and environmental stress. A RealTime-Glo MT Cell Viability Assay to monitor cell viability in real time of continues cell culture during 40 hours of compound treatment was used to screen Tox21 10K library compounds in HepG2 cells. The RealTime-Glo MT Cell Viability Assay is a nonlytic, homogeneous, bioluminescent method to measure cell viability in real time using a simple, plate-based method. The assay involves adding NanoLuc luciferase and a cell-permeant prosubstrate to cells in culture. Viable cells reduce the proprietary prosubstrate to generate a substrate for NanoLuc luciferase. This substrate diffuses from cells into the surrounding culture medium, where it is rapidly used by the NanoLuc Enzyme to produce a luminescent signal. The signal correlates with the number of viable cells, making the assay well suited for cytotoxicity studies.
Tox21 Assay Protocol Summary:
The mixture of HepG2 cell suspension and reagents were dispensed at 600cells/6 ul/well in 1536-well tissue culture treated black solid bottom plates using a Multidrop dispenser. After the assay plates were incubated at a 37 C/5% CO2 incubator for 5 hours, 23 nL of compounds dissolved in DMSO, positive and negative controls was transferred to the assay plate by a pintool work station. The plates were incubated at 37 C for 40 hours. The luminescence intensity were measured at 0h, 8h, 16h, 24h, 32h and 40h time points using ViewLux plate reader during compound treatment.
In the case of `CCCCCCCCCCl`, the “activity change, negative = cytotoxic” value is -2.62%. To `CC(C)C(=O)OCc1cccc(OC(=O)[C@@H]2N3C(=O)[C@@H](NC(=O)Cc4ccccc4)[C@H]3SC2(C)C)c1` belongs 0.208% [at 35.3 µM]; to `CCN1CCc2nc(N)oc2CC1`, -5.02% [at 35.3 µM]. To `O=C(NCCc1c[nH]c2ccccc12)c1cccnc1` belongs 1.14% [at 35.3 µM]; to `Cc1ccccc1OCC(O)CO` (stereo not given), 3.79% [at 35.3 µM]; to `CCCCC(CC)COCCO` (stereo not given), 0.0197%. The same measure for `CC(C)CCCCOC(=O)c1ccccc1C(=O)OCCCCC(C)C`: -9.24%; for `C[C@@H](O)[C@H]1C(=O)N2C(C(=O)O)=C(SCCN=CN)C[C@H]12`: -0.166% [at 35.3 µM]; for `CC(=O)NCCCCCC(=O)O`: 1.24% [at 35.3 µM]. Consider `O=C(/N=N/C(=O)OCc1ccccc1)OCc1ccccc1`, for which the “activity change, negative = cytotoxic” value is -5.02%. The same measure for `Nc1ncnc(Nc2ccccc2)n1`: 2.74% [at 35.3 µM]; for `NS(=O)(=O)c1cc2c(cc1Cl)CN(C1CCCCC1)C2=O`: 2.31% [at 35.3 µM]. With `Cc1cccc(OCC(O)CNC(C)(C)C)c1C` (stereo not given), the “activity change, negative = cytotoxic” value is 0.592% [at 35.3 µM]. To `O=C1c2ccccc2C(=O)C1c1ccccc1` belongs 3.88% [at 35.3 µM]; to `CC(C)N(c1ccccc1)C(C)C`, 1.44%; to `Cc1c(I)c(=O)n(-c2ccccc2)n1C`, -0.141% [at 35.3 µM]. To `O=P(O)(O)OP(=O)(O)O` belongs -0.298%; to `COc1ccc(S(=O)(=O)N2c3ccc(Cl)cc3[C@@](O)(c3ccccc3Cl)[C@H]2C(=O)N2CCC[C@@H]2C(N)=O)cc1OC`, 2.76% [at 35.3 µM]; to `CCCN1C[C@H](CSC)C[C@@H]2c3cccc4[nH]cc(c34)C[C@H]21`, 0.841% [at 35.3 µM]. The same measure for `Cc1cc2cc3c(C)cc(=O)oc3c(C)c2o1`: 3.06% [at 35.3 µM]; for `CCCCOCCOC(=O)COc1nc(Cl)c(Cl)cc1Cl`: -0.329%; for `O=C(CS(=O)Cc1ccco1)NC/C=C\COc1cc(CN2CCCCC2)ccn1` (stereo not given): 1.39% [at 35.3 µM]. For the compound `OC[C@H](Cc1cccc(O)c1)[C@H](CO)Cc1cccc(O)c1`, the “activity change, negative = cytotoxic” value is -9.33%.

Consider `CC(=O)Nc1cccc(C)c1`, for which the “activity change, negative = cytotoxic” value is 1.17%. To `COCCOCCOCCOCCO` belongs -0.266%. On to `Cc1ccccc1N=O`, for which the “activity change, negative = cytotoxic” value was 0.6%. For `C[C@H](N)[C@H](O)c1cccc(O)c1`, the “activity change, negative = cytotoxic” value is 3.86% [at 35.3 µM]. To `Cc1cc(Cl)c(C)cc1Cl` belongs -2.7%; to `COC(=O)CCCCCCCC(=O)OC`, 0.295%. To `CCN(C)C(=O)Oc1cccc([C@H](C)N(C)C)c1` belongs 2.89% [at 35.3 µM]; to `Cc1cc(C(C)(C)C)c(O)c(C)c1CC1=NCCN1`, -0.284% [at 35.3 µM]. In the case of `NC(CO)C(=O)NNCc1ccc(O)c(O)c1O` (stereo not given), the “activity change, negative = cytotoxic” value was -0.735% [at 35.3 µM]. To `CC1COc2ccccc2N1` (stereo not given) belongs -0.611%.

For `CNC(=O)[C@H]1O[C@@H](n2cnc3c(NCc4cc(Cl)ccc4OCc4cc(C)no4)ncnc32)[C@H](O)[C@@H]1N`, the “activity change, negative = cytotoxic” value was -1.61%. The same measure for `C[C@H](CCC(=O)O)[C@H]1CC[C@H]2[C@@H]3C(=O)C[C@@H]4CC(=O)CC[C@]4(C)[C@H]3CC(=O)[C@]12C`: 1.35% [at 35.3 µM]. The same measure for `CCOC(=O)/C=C/c1ccccc1`: -0.24%. `CC(C)(C)c1n[nH]c(=S)n(N)c1=O`: the “activity change, negative = cytotoxic” value is 0.282%. With `CC(C)=O`, the “activity change, negative = cytotoxic” value is 22.9%. To `CCCCCCCCCC(C)=O` belongs 0.24%; to `CCC(C=O)CC`, -1.38%.

Values taken from PubChem BioAssay (Tox21).
